Screens deposited in PubChem BioAssay by Broad Institute.
Hits are enriched below; roughly 3.2% of the tested compounds scored in any of these assays.
rRNA inh HTS: inhibitors of bacterial rRNA selective over humanized ribosomes. AID 720706. actives 1.6% (n = 350,000). GFP signal change (wild-type ribosome), % (concentration not given with the values). E. coli WT GFP vs humanized-ribosome RFP mutants, fluorescence, 24 h; active compounds read low; DMSO median 0, no signal -100;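 active = significant combined selectivity score with lowered wild-type GFP, culture density cut under 30%, mutant RFP and density less affected; inactive = any of these conditions unmet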
PGC1a acetyl inh: PGC1a acetylation modulation, inhibitor mode. U2OS PGC1a acetylation, AlphaScreen anti-acetyl-lysine; with virally co-expressed GCN5 acetyltransferase. inhibition, % at 15.6 µM. AID 651687. actives 0.17% (n = 350,000);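 active = every replicate shows inhibition of at least 40%; inconclusive = mean inhibition at least 40% but some replicate below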
CaV13 ICDI inh: Disruptors of the CACNA1D IQ motif to Ca2+-dependent inactivation inhibitor domain association, primary screening, Förster resonance energy transfer in intact living …. AID 743397. inhibition, % at 12.3 µM. actives 0.098% (n = 340,000). HEK cells, CFP/YFP FRET ICDI-IQ, plate reader, 10 min; percent FRET-ratio fall versus neutral wells;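 active = mean replicate inhibition of at least 30% and at least 1% of replicates passing that level; inconclusive = only one of the two criteria is met; inactive = neither criterion is met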
DENV2 CPE: inhibitors of DENV2 cytopathic effect. DENV2-infected cells, cytopathic effect rescue, plate reader. actives 1.7% (n = 350,000). CPE inhibition, % at 9.99 µM; in the data active = CPE inhibition above about 20%, passing the limit was not always enough; inconclusive = no clear call, values can overlap the other calls; tested in BHK-21 cells
GSIS activator: GLuc luminescence reporter in INS-1E cells, primary screen for activators of glucose-dependent secretion of insulin; actives 0.61% (n = 370,000); activation, % at 16.6 µM; AID 743287; INS-1E GLuc reporter insulin secretion, 2-3 h;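 active = lowest replicate activation of at least 40%, so every replicate reaches that level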
ERAP1 inh: ERAP1 (human) enzyme inhibition | AID 652197 | actives 0.15% (n = 340,000) | Q9NZ08 | inhibition, % at 10.7 µM | recombinant ERAP1, Leu-AMC fluorescence, 60 min;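 active = mean replicate inhibition of at least 30%, or all replicates individually reaching that 30% level; inactive = mean below 30% and not every replicate reaching it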
A number is an active result; – = inactive; ? = inconclusive; · = not tested or not shown; + = active, no number; ! = a repeat was not active.

SMILES	rRNA inh HTS	PGC1a acetyl inh	CaV13 ICDI inh	DENV2 CPE	GSIS activator	ERAP1 inh
COc1ccc(-c2csc(CCn3nc(C)cc3C)n2)cc1OC	–	–	–	–	–	–
COCC#Cc1ccc2c(c1)O[C@@H](CN(C)C(=O)c1ccccc1)[C@@H](C)CN([C@@H](C)CO)S2(=O)=O	–	–	·	–	–	–
Cc1c(Cc2ccccc2)sc(NC(=O)C(C)(C)C)c1C(N)=O	-29.9	·	–	·	46.0	·
CN(C)S(=O)(=O)c1cccc(NC(=O)CSc2nc3ccccc3[nH]2)c1	–	–	–	–	–	–
CC1CN(C(=O)c2cc3c(=O)n4ccccc4nc3n2C)CC(C)O1 (stereo not given)	–	·	–	–	–	38
C[C@H](CO)N1C[C@H](C)[C@H](CN(C)CC2CC2)Oc2ccc(NC(=O)Nc3ccc(F)cc3)cc2CC1=O	·	–	·	42	·	–
CC(=O)Nc1sc(C)c(C)c1C(=O)OCC(=O)Nc1cc(S(C)(=O)=O)ccc1Cl	–	–	–	–	56	–
COc1cc2c(cc1OC)C(Nc1ccccc1)=NC(C)(C)C2	–	–	–	–	57	–
CN(C)C(=O)c1ccc(-c2ccccc2[C@H]2[C@@H](C#N)N(C(=O)C3CCC3)[C@H]2CO)cc1	–	–	·	24	–	–
O=C(c1ccc(F)cc1)N1CC[C@@H]2[C@@H](CO)Nc3ccc(C#CC4CC4)cc3[C@@H]21	–	·	·	·	–	·
CCCn1c(O)c(N=NC(=O)c2cccnc2)c2cc(Br)ccc21	–	–	–	–	41	–
COc1cccc(OC)c1OCCCCCc1c(C)n[nH]c1C	·	–	–	·	–	·
C=CCOC(=O)C1=C[C@H](c2coc3ccccc3c2=O)C[C@H](OCc2ccc(CO)cc2)O1	-21	–	–	–	–	–
COCC(=O)NC[C@@H]1N[C@@H](CO)[C@H]1c1ccc(-c2ccccc2F)cc1	–	–	·	–	–	·
COCC(=O)N1[C@@H]2Cn3c(ccc(/C=C/c4ccccc4)c3=O)[C@H]1[C@@H](C(=O)N1CCOCC1)[C@@H]2CO	–	·	·	–	–	128
C=CCn1c(SCC#N)nc2sc(CC)cc2c1=O	–	–	–	–	89	–
CCc1cc(/C(Cc2cscn2)=N\O)c(O)cc1O	·	–	–	·	·	·
CC1Oc2ccccc2C=C1/C=N/Nc1ccc(C(=O)O)cc1 (stereo not given)	-23	–	–	–	–	–
COc1cccc2c(=O)c3c(cnn3C)n(C)c12	·	–	35.3	·	·	·
C=CCn1c(-c2cccc(OC)c2OC)n[nH]c1=S	–	–	–	–	–	–
CN(C(=O)COC(=O)c1ccc([N+](=O)[O-])cc1)c1ccccc1	–	–	–	–	–	–
COc1ccc2sc(-c3ccc(N(C)C)cc3)c(C#CCCO)c2c1	–	–	–	26	–	–
Cc1ccc(S(=O)(=O)Nc2ccc3c(c2)C(=O)N([C@@H](C)CO)C[C@@H](C)[C@@H](CN(C)S(=O)(=O)c2cn(C)cn2)OCCCC[C@H](C)O3)cc1	–	–	·	26	–	–
CC(C)COC(=O)N(C)C[C@@H]1OCc2cn(nn2)CCCC(=O)N([C@H](C)CO)C[C@H]1C	–	–	·	–	–	–
C[C@H](CO)N1C[C@H](C)[C@H](CN(C)C(=O)Nc2ccccc2)Oc2ncc(C#CC3CCCCC3)cc2C1=O	–	–	·	–	–	·
SMILES	rRNA inh HTS	PGC1a acetyl inh	CaV13 ICDI inh	DENV2 CPE	GSIS activator	ERAP1 inh
Cc1ccc2ccccc2c1COC(=O)c1nonc1N	-23	–	–	·	–	–
O=C(O)c1cccc(-c2csc(C(O)(c3ccccc3)C(F)(F)F)n2)c1 (stereo not given)	–	–	–	–	–	–
O=C(C1CCC1)N1CCCCN2[C@@H](CO)[C@@H](c3ccc(-c4cccc(F)c4)cc3)[C@@H]2C1	·	–	·	–	·	–
Clc1ccc2c(c1)c1ccccc1n2CN1CCOCC1	-33	·	·	·	–	–
COC(=O)Cn1c(C)nc([N+](=O)[O-])c1Br	–	–	–	–	–	–
COc1ccc2c3c([nH]c2c1)[C@H](CO)NCC31CCN(Cc2ccccc2)CC1	–	–	·	–	–	·
Cc1ccc(-n2nnnc2-c2cnc3ccc(Cl)cc3c2-c2ccccc2)cc1	·	–	–	·	·	·
COc1cccc(C(=O)/C=C/Nc2ccc(S(=O)(=O)Nc3onc(C)c3C)cc2)c1	–	·	–	–	–	–
CN(C)C(=O)c1ccc(-c2ccc3c(c2)[C@H]2[C@H](CCN2C(=O)c2ccccn2)[C@H](CO)N3)cc1	–	–	·	26	–	·
O=C(O)c1ccccc1NS(=O)(=O)c1ccc(N/N=C/c2ccc(O)c(O)c2)c([N+](=O)[O-])c1	-25	·	–	–	–	–
O=C(CN1CCOCC1)NCC[C@@H]1CC[C@H](NC(=O)Nc2ccccc2)[C@@H](CO)O1	–	–	·	–	–	–
CCC(C(=O)Nc1nc(C)c(C(=O)OC)s1)c1ccccc1 (stereo not given)	–	–	–	–	–	–
COc1ccc2c(CC(=O)Nc3ccccc3N3CCOCC3)coc2c1	-27	–	–	–	–	·
CN1CCN(C2Cc3ccc(F)cc3Sc3cc(F)c(Cl)cc32)CC1 (stereo not given)	-43	–	–	–	–	–
